Compound activity as filed in PubChem.
Hits are enriched below; roughly 4% of the tested compounds scored in any of these assays.
TWEAK Fn14 block – blocks TWEAK-Fn14 interaction in a reporter cell assay | TWEAK-stimulated Fn14 reporter cells, luciferase luminescence, 8 h | inhibition, % at 10 µM | 360,000 tested, 2% active; in the data active = inhibition above about 50%
TROY NFkB inh – inhibitors of TROY-dependent NF-kB signaling; Q293 LMP1-TROYcd NF-kB luciferase reporter, 4 h; inhibition, % at 10 µM; 360,000 tested, 0.98% active; AID 1347056;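 active = compounds whose plate-normalised and pattern-corrected inhibition of the luciferase reporter signal at the single screening dose is 50% or more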
KKLEB tox – counter-screen for CF NF-kB inhibitors: cytotoxicity. KKLEB CF airway cells viability, ATPlite luminescence, overnight; stronger effect = lower value; cells stimulated with P. aeruginosa culture filtrate. activity change (cytotoxicity), % at 5 µM. 360,000 tested, 0.36% active;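 active = corrected activity change at or below -50% at 5 µM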
HIF-2a inh – blocks HIF-2a reporter activity | 786-0 RCC cells HIF-2a reporter, luciferase luminescence, overnight | inhibition, % at 18.8 µM | 360,000 tested, 0.72% active | AID 624352;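 active = inhibition of the luminescence signal of 40% or more relative to plate controls, in a single-dose primary screen at 18.75 µM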
Peg3 prom inh – Peg3 promoter activity inhibition | HeLa PEG-Prom luciferase reporter, luminescence, overnight | inhibition, % at 20 µM | 360,000 tested, 1.7% active | AID 588405;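 active = inhibition of at least 50% at 20 µM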
CF NFkB block – blocks PAF-induced NF-kB reporter in cystic fibrosis cells. inhibition, % at 5 µM. 360,000 tested, 0.86% active. KKLEB NF-kB-GFP reporter, GFP fluorescence overnight;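 active = at least 50% inhibition at 5 µM, scaled per plate between neutral and stimulator controls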;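 note: PAF is a Pseudomonas aeruginosa culture filtrate used as stimulus; plate controls were PAF-stimulated DMSO wells for no effect and unstimulated DMSO wells for full effect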
* = called active by the depositor.

COC(CNC(=O)CCc1c(C)nc2c(c(C)nn2-c2ccc(C)cc2)c1C)OC was read as TWEAK Fn14 block 20.5, TROY NFkB inh -8.3, KKLEB tox -0.1, HIF-2a inh 1.8, Peg3 prom inh -3.0 and CF NFkB block 4.3.
`Cc1ccnc(NC(=O)Nc2cccc(F)c2)n1` gave TWEAK Fn14 block 12.9, TROY NFkB inh -60.1, KKLEB tox 10.2, HIF-2a inh -142.6, Peg3 prom inh -212.8 and CF NFkB block -56.8.
For CCCCNC(=S)N/N=C1\C(=O)c2cccc3cccc1c23 the results were TWEAK Fn14 block -12.1, TROY NFkB inh 7.2, KKLEB tox 6.6, HIF-2a inh -2.5, Peg3 prom inh -7.1 and CF NFkB block -5.3.
For Cc1ccc(NC(=O)C2CCN(S(=O)(=O)c3cc([N+](=O)[O-])ccc3Cl)CC2)nc1 the results were TWEAK Fn14 block 24.9, TROY NFkB inh 11.9, KKLEB tox -6.4, HIF-2a inh -17.8, Peg3 prom inh 14.4 and CF NFkB block 18.4.
`Cc1ccccc1CSc1nc(C(C)(C)C)cc(=O)[nH]1` gave TWEAK Fn14 block 1.7, TROY NFkB inh 64.7*, KKLEB tox 5.2, HIF-2a inh 3.7, Peg3 prom inh -0.4 and CF NFkB block -12.3.
COc1ccc(Cc2n[nH]c(=S)n2Cc2ccccc2)cc1Cl was read as TWEAK Fn14 block -11.2, TROY NFkB inh 8.2, KKLEB tox 7.0, HIF-2a inh 20.9, Peg3 prom inh 15.6 and CF NFkB block -6.4.
`O=C(c1cc(-c2ccc3c(c2)OCO3)on1)N1CCOCC1` gave TWEAK Fn14 block 77.2*, TROY NFkB inh 35.7, KKLEB tox -4.9, HIF-2a inh -7.6, Peg3 prom inh -9.2 and CF NFkB block 13.1.
Cc1sc(NC(=O)c2ccccc2)c(C(c2ccccn2)N2CCN(CCO)CC2)c1C (centres undefined) was read as TWEAK Fn14 block 65.4*, TROY NFkB inh 77.7*, KKLEB tox -12.8, HIF-2a inh -21.3, Peg3 prom inh -4.3 and CF NFkB block 10.6.
`CC(=O)N1CCN(Cc2nc3cc(NC(=O)c4ccccc4Cl)ccc3n2C)CC1` gave TWEAK Fn14 block 13.2, TROY NFkB inh -9.3, KKLEB tox 11.0, HIF-2a inh 10.3, Peg3 prom inh 5.0 and CF NFkB block -14.6.
O=c1cc(-c2ccccc2)nc(Sc2ccc([N+](=O)[O-])cc2[N+](=O)[O-])[nH]1 was read as TWEAK Fn14 block 52.3*, TROY NFkB inh 12.8, KKLEB tox -11.2, HIF-2a inh -39.0, Peg3 prom inh 20.4 and CF NFkB block 35.0.
`CCOc1ccc(NC2=CC(=O)C(=O)c3ccccc32)cc1` gave TWEAK Fn14 block -7.6, TROY NFkB inh 1.0, KKLEB tox -13.4, HIF-2a inh -105.6, Peg3 prom inh -53.6 and CF NFkB block 80.5*.
Screening C[C@@H]1CN([C@@H](C)CO)S(=O)(=O)c2ccc(Br)cc2O[C@H]1CN(C)C(=O)Nc1ccc(C(F)(F)F)cc1 returned TWEAK Fn14 block 8.1, TROY NFkB inh -4.2, KKLEB tox -24.6, HIF-2a inh -12.9, Peg3 prom inh 52.5* and CF NFkB block -12.8.
For CCN(CC)S(=O)(=O)c1ccc(OC(C)C)c(NC(=O)C2=COCCO2)c1 the results were TWEAK Fn14 block -11.9, TROY NFkB inh -35.4, KKLEB tox 8.2, HIF-2a inh 8.5, Peg3 prom inh 14.5 and CF NFkB block -7.5.
`O=C(NCCc1ccc(Cl)cc1)c1ccc2c(c1)OCCO2` gave TWEAK Fn14 block 54.4*, TROY NFkB inh -0.2, KKLEB tox -12.0, HIF-2a inh -138.8, Peg3 prom inh -99.5 and CF NFkB block 0.9.
`CN(C)CCn1cnc2c(c1=N)C(c1ccccc1)c1ccc3ccccc3c1O2` (centres undefined) gave TWEAK Fn14 block -24.1, TROY NFkB inh -47.8, KKLEB tox -10.1, HIF-2a inh -9.4, Peg3 prom inh 108.7* and CF NFkB block 9.9.
Cc1ccccc1Nc1nc(-c2sc(NC(=O)c3ccco3)nc2C)cs1 was read as TWEAK Fn14 block -1.2, TROY NFkB inh -6.8, KKLEB tox 1.9, HIF-2a inh -4.6, Peg3 prom inh -6.0 and CF NFkB block 5.3.
`O=C1/C(=C\c2ccccn2)SC(=S)N1c1ccc(S(=O)(=O)Nc2nccs2)cc1` gave TWEAK Fn14 block -8.4, TROY NFkB inh -2.2, KKLEB tox -9.3, HIF-2a inh 12.3, Peg3 prom inh 13.0 and CF NFkB block -3.7.
For CC1=C(C(=O)N(C(C)C)C(C)C)CC(CC(=O)NCCc2ccccn2)C(=O)N1Cc1ccc(F)cc1 (centres undefined) the results were TWEAK Fn14 block 12.8, TROY NFkB inh -6.4, KKLEB tox 14.1, HIF-2a inh -8.7, Peg3 prom inh 8.4 and CF NFkB block -34.6.
For OCC[C@@H]1C[C@H](O)[C@@H](O)[C@@]2(OCCc3cc(Cl)ccc32)O1 the results were TWEAK Fn14 block -0.7, TROY NFkB inh 6.8, KKLEB tox -10.3, HIF-2a inh 13.0, Peg3 prom inh 8.4 and CF NFkB block 16.5.
`C=CCN1C(=O)S/C(=C/c2ccc(Sc3nc4ccccc4[nH]3)o2)C1=O` gave TWEAK Fn14 block 73.2*, TROY NFkB inh 51.5*, KKLEB tox -11.6, HIF-2a inh -16.3, Peg3 prom inh -4.2 and CF NFkB block 20.8.
`O=C(/C(=C/O)N=Nc1cccc(C(F)(F)F)c1)c1ccccc1` gave TWEAK Fn14 block -3.0, TROY NFkB inh 18.9, KKLEB tox -5.6, HIF-2a inh -1.7, Peg3 prom inh 9.1 and CF NFkB block 26.2.
COc1ccc2cnn(CCOc3ccccc3)c(=O)c2c1OC was read as TWEAK Fn14 block 51.4*, TROY NFkB inh 32.5, KKLEB tox -7.2, HIF-2a inh -96.1, Peg3 prom inh -260.1 and CF NFkB block 0.7.
Screening CNc1c2cccc(C)c2nc2c(C(=O)NCCN(C)C)cccc12 returned TWEAK Fn14 block 1.3, TROY NFkB inh -70.0, KKLEB tox -38.6, HIF-2a inh 61.7*, Peg3 prom inh 108.0* and CF NFkB block 95.1*.
Screening CCn1c(SCC(=O)N/N=C/c2c[nH]c3ccccc23)nnc1-c1ccc(C(C)(C)C)cc1 returned TWEAK Fn14 block 59.7*, TROY NFkB inh 22.6, KKLEB tox 7.2, HIF-2a inh -11.9, Peg3 prom inh 35.0 and CF NFkB block -12.1.
For CCNC(=O)C1(C)CCN1CCC(=O)c1ccc(C)cc1 (centres undefined) the results were TWEAK Fn14 block -5.7, TROY NFkB inh -12.1, KKLEB tox 9.1, HIF-2a inh 2.6, Peg3 prom inh -2.2 and CF NFkB block -27.3.
CCCCCOc1ccc(Br)cc1CSC(=N)N was read as TWEAK Fn14 block 27.1, TROY NFkB inh 42.3, KKLEB tox -5.7, HIF-2a inh 15.6, Peg3 prom inh 104.5* and CF NFkB block 24.6.
For c1ccc(OCCSc2nnc3sc4ccccc4n23)cc1 the results were TWEAK Fn14 block 91.2*, TROY NFkB inh 67.1*, KKLEB tox -17.4, HIF-2a inh 11.1, Peg3 prom inh 47.4 and CF NFkB block 0.6.
